Peg3 promoter – reduces Peg3 promoter-driven luciferase expression in HeLa. hit rate 1.7% among 360,000. AID 588405. HeLa PEG-Prom luciferase reporter, luminescence, overnight. inhibition, % at 20 µM;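 active = inhibition of at least 50% at 20 µM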
PAX8 reporter – PAX8 transcriptional activity inhibition. RMG-I TPO-luciferase reporter, SteadyGlo, 24 h. inhibition, % at 12.6 µM. hit rate 1.2% among 360,000;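 active = mean replicate inhibition at least 60% with every replicate also reaching 60%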;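 note: luciferase light reporting Pax8 driven TPO promoter activity; plate controls were median of neutral control wells for no effect and mitoxantrone controls for full effect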
Shn3 3UTR inh – inhibitors of Schnurri-3 3'UTR reporter in osteoblasts; Clone20 osteoblast Shn3 3'UTR firefly luciferase, 24 h; inhibition, % at 12.5 µM; hit rate 0.52% among 360,000;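 active = mean inhibition of at least 75% with every replicate also reaching 75%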;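 note: 0% = median of neutral control wells and 100% = pilot-screen positive control compound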
EWS-Fli block – inhibitors of EWS/Fli oncoprotein transcriptional activity | hit rate 0.67% among 350,000 | A673 NR0B1-luciferase reporter, viability-normalised | inhibition, % at 12.6 µM | AID 651661;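 active = mean inhibition of at least 50% after viability correction, with every replicate also passing that limit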;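 note: firefly luciferase signal divided by Alamar Blue viability fluorescence both relative to DMSO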
MITF TRPM1 inh – reduces MITF-dependent TRPM1 promoter luciferase signal; SK-MEL-5 TRPM1 promoter luciferase, 24 h; inhibition, % at 12.5 µM; hit rate 0.83% among 330,000; AID 488899;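 active = mean inhibition across replicates of 60% or more, whatever share of single replicates reaches that level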
ABHD5-PLIN5 inh – inhibitors of human ABHD5-perilipin-5 interaction; inhibition, % at 4 µM; Q00G26+Q8WTS1; AID 602281; hit rate 0.78% among 360,000; Split G. princeps luciferase complementation, luminescence, 4 h;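 active = inhibition above the mean inhibition across every tested compound plus 3 SD, cut at about 22% in these data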;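 note: 0% = DMSO only wells and the 100% control is not disclosed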
Target sequence (Q00G26 whole entry, looked up): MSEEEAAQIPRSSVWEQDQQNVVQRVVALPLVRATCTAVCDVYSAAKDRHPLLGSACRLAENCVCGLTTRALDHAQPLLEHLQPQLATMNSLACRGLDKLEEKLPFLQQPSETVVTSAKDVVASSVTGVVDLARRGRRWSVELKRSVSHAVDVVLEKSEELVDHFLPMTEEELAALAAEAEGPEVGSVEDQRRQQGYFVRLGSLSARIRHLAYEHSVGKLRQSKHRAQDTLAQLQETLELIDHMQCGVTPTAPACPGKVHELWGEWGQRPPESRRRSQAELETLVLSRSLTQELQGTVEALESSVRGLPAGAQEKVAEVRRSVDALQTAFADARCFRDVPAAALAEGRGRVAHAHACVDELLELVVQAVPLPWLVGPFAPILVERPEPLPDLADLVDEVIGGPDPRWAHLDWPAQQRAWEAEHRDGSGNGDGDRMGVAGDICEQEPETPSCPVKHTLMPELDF
Target sequence (Q8WTS1 whole entry, looked up): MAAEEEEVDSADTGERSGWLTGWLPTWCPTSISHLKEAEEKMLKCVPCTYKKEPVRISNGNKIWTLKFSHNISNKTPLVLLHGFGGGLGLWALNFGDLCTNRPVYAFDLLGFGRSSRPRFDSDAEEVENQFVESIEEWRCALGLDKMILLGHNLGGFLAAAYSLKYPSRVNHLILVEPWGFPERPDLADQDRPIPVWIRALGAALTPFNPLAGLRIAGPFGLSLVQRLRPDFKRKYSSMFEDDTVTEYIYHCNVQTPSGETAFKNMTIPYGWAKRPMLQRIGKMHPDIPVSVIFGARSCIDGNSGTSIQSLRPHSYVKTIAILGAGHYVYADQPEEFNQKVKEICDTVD
DNA binder FP – small molecule DNA binding by fluorescence polarization; shares compounds with EWS-Fli block; salmon sperm DNA acridine orange fluorescence polarization; AC35, µM (doses to about 68 µM), inactives show at the top dose activity change, negative = DNA binding; hit rate 2% among 640;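 active = fitted curve reaches a 35% signal fall AC35 below twice the sample's top valid tested dose, actives reach about 48 µM in these data; inactive = the rest, including activity in the rising direction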;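 note: lower polarization ratio signals compound binding to DNA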
Starred values were filed as active, the others as inactive; ? = inconclusive; . = no result given. Rows were chosen to be rich in hits. Some 3% of all compounds tested hit in one or more screens of this group.

SMILES | Peg3 promoter | PAX8 reporter | Shn3 3UTR inh | EWS-Fli block | MITF TRPM1 inh | ABHD5-PLIN5 inh | DNA binder FP
C[C@H]1CN([C@@H](C)CO)C(=O)Cc2cc(NC(=O)Cc3cn(C)c4ccccc34)ccc2O[C@H]1CN(C)S(=O)(=O)c1ccccc1 | . | -11 | . | 8 | . | . | .
CCOc1cc(/C=N/Nc2cc(C)nc(-n3nc(C)cc3C)n2)ccc1O | 31 | 32 | ? | 53* | ? | -3 | -14%
COC(=O)C1=C(C)N(Cc2ccccc2C(F)(F)F)C(=NCc2ccc(OC)cc2)NC1c1ccc(C(F)(F)F)cc1 (stereo not given) | . | 37 | . | 55* | . | . | -7%
COc1cccc(/C=C2\C(=O)C(=O)c3ccccc32)c1 | 9 | . | -3 | . | 17 | -8 | .
CN1C(=O)c2cc(NC(=O)Cc3cccs3)ccc2OC[C@H]2O[C@H](CC(=O)N[C@H]3CCN(Cc4ccccc4)C3)CC[C@@H]21 | . | 7 | . | 1 | . | . | .
C[C@@H]1CN([C@@H](C)CO)C(=O)c2cccc(NS(=O)(=O)c3ccc(Cl)cc3)c2O[C@@H]1CN(C)Cc1ccc(C(=O)Nc2ccccc2N)cc1 | . | . | . | 53* | . | . | -13%
COCC(=O)N1CCC2(CC1)CN(Cc1nccs1)[C@@H](CO)c1c2c2ccc(OC)cc2n1C | . | . | . | -5 | . | . | .
C[C@@H]1CN([C@@H](C)CO)C(=O)c2cc(NS(=O)(=O)c3ccc(F)cc3)ccc2O[C@@H]1CN(C)Cc1ccc(C(=O)Nc2ccccc2N)cc1 | . | 10 | . | 54* | . | . | -7%
C[C@H](CO)N1C[C@H](C)[C@H](CN(C)S(=O)(=O)c2cccs2)Oc2ccc(NC(=O)NC3CCCCC3)cc2C1=O | . | . | . | 7 | . | . | .
c1csc(-c2nc3ccccn3c2NC2CCCCC2)c1 | -5 | 4 | -10 | 7 | 2 | 1 | .
C[C@H]1CN([C@@H](C)CO)C(=O)c2cccc(NC(=O)Nc3ccc(C(F)(F)F)cc3)c2O[C@H]1CN(C)Cc1ccc(Cl)c(Cl)c1 | . | . | . | 2 | . | . | .
Cc1ccsc1/C=N/Nc1ccc(C(=O)O)cc1 | 37 | 78* | 6 | 71* | ? | 4 | 5%
CC(C)NC(=O)N(C)C[C@@H]1Oc2cc(C#Cc3ccc(F)cc3)ccc2S(=O)(=O)N([C@H](C)CO)C[C@H]1C | . | . | . | 56* | . | . | -9%
COC(=O)c1c(C)[nH]c(/C=N/Nc2ccccc2)c1C | -153 | -33 | -33 | 54* | -97 | -1 | -17%
COC(=O)C1=C(C)N(Cc2cccc(C(F)(F)F)c2)C(=NCc2ccc(OC)cc2)NC1c1cccc(F)c1 (stereo not given) | . | 99* | . | 50* | . | . | 0%
O=C(NC(=O)c1ccccc1)Nc1ccccc1 | -89 | -7 | 8 | 56* | -1 | 2 | -13%
CC(=O)Nc1ccc(OCC(=O)N(CC(C)C)C2CCS(=O)(=O)C2)cc1 (stereo not given) | 5 | 28 | -20 | 68* | -2 | -3 | 0%
O=C(CNC(=O)Cc1ccccc1)N=Nc1c(O)n(Cc2ccc3c(c2)OCO3)c2ccccc12 | 27 | 4 | 23 | 66* | 14 | 4 | -7%
CN(CC(=O)Nc1ccccc1C(F)(F)F)Cc1c(O)ccc2ccccc12 | 1 | 9 | -15 | 21 | 32 | 10 | .
O=C(O)c1ccc(N/N=C/c2cc(Br)cs2)cc1 | 1 | 26 | 7 | 65* | 11 | 4 | -3%
Cc1nc2ncccn2c1-c1csc(Nc2ccc(O)cc2)n1 | -18 | -20 | 23 | 58* | 6 | -30 | 9%
C(=N\Nc1nc2ccccc2s1)/c1ccccn1 | . | 88* | . | 80* | . | . | -6%
C[C@H](CO)N1C[C@H](C)[C@H](CN(C)Cc2ccc(Oc3ccccc3)cc2)Oc2ccc(NC(=O)CCCCCC(=O)Nc3ccccc3N)cc2CC1=O | . | 16 | . | 61* | . | . | -12%
O=C(N/N=C/c1ccc[nH]1)c1cc(-c2ccc(Cl)cc2)nc2ccccc12 | 27 | 9 | 21 | 54* | 16 | -3 | -6%
C[C@@H]1CCCCO[C@H](CN(C)C(=O)Nc2ccc(C(F)(F)F)cc2)[C@@H](C)CN([C@H](C)CO)C(=O)c2cc(NS(=O)(=O)c3ccc(F)cc3)ccc2O1 | . | -4 | . | -1 | . | . | .
SMILES | Peg3 promoter | PAX8 reporter | Shn3 3UTR inh | EWS-Fli block | MITF TRPM1 inh | ABHD5-PLIN5 inh | DNA binder FP
C[C@H]1CN([C@@H](C)CO)C(=O)Cc2cc(NC(=O)CCCCCC(=O)Nc3ccccc3N)ccc2O[C@H]1CN(C)Cc1ccc(C(F)(F)F)cc1 | . | 36 | . | 56* | . | . | -8%
Cc1noc(C)c1NC(=O)N(C)C[C@@H]1Oc2ccc(NC(=O)Nc3ccccc3)cc2CC(=O)N([C@H](C)CO)C[C@H]1C | . | -20 | . | -6 | . | . | .
N#C[C@H]1[C@@H](c2ccc(C#CCC3CCCC3)cc2)[C@H](CO)N1C(=O)c1ccccn1 | . | 14 | . | 2 | . | . | .
COc1cc2c(cc1OC)C(C)N(C(=O)c1cc(Cl)nc(Cl)c1)CC2 (stereo not given) | 35 | 14 | 19 | 56* | 7 | -9 | 1%
c1ccc(Nc2nnc(-c3ccc4c(c3)OCO4)o2)cc1 | . | 48 | . | 79* | . | . | 3%
OCCN1CCN(Cc2cc(Cl)c3cccnc3c2O)CC1 | 17 | . | 16 | . | 8 | 1 | .
C[C@@H]1CN([C@H](C)CO)C(=O)c2cccc(N(C)C)c2O[C@@H]1CN(C)Cc1ccc(C(=O)Nc2ccccc2N)cc1 | . | 32 | . | 56* | . | . | -3%
Cc1sc2nc(CN3CCC(C)CC3)nc(Cl)c2c1C | . | 0 | . | 73* | . | . | -19%
Cc1ccc(-c2ccc3c(c2)O[C@@H](CN(C)C(=O)Nc2ccc(F)cc2)[C@H](C)CN([C@H](C)CO)S3(=O)=O)cc1 | . | . | . | 29 | . | . | .
N#C[C@@H]1[C@H](c2ccccc2C2=CCCCC2)[C@H](CO)N1C(=O)NC1CCCCC1 | . | . | . | -17 | . | . | .
Cc1noc(C)c1S(=O)(=O)Nc1ccc2c(c1)C(=O)N([C@H](C)CO)C[C@H](C)[C@@H](CN(C)S(=O)(=O)c1ccc(Cl)cc1)OCCCC[C@H](C)O2 | . | 54 | . | -2 | . | . | .
Cc1cc(C)c(C#N)c(N2CCN(Cc3ccc4c(c3)OCO4)CC2)n1 | 2 | 15 | 4 | . | -9 | 0 | .
Cc1cc2nc(-c3cccc(Br)c3)c(Cc3ccsc3)n2c(C)c1Br | . | 27 | . | -15 | . | 0 | .
